In the library only some 10% were active in any assay of this set; here they are far more common.
KB-3-1 cytotox: kills parental KB-3-1 adenocarcinoma cells. KB-3-1 viability, CellTiter-Glo ATP luminescence, 72 h. hit rate 1.4% among 400,000. Potency, µM (series often up to 46.1 µM), actives largely listed as cytotoxic. AID 1347075; also: nearly all actives have a fitted effect of over 60% in size
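Parental KB-3-1 adenocarcinoma cells in phenol-red-free DMEM with 10% FBS were pin-treated with compounds at several concentrations, incubated 72 h at 37 °C, and viability read by CellTiter-Glo luminescence; concentration-effect curves were fitted after normalization.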
SW480 rerep: DNA re-replication induction in SW480 cells; SW480 DNA re-replication, Hoechst DNA content imaging, 48 h; Potency, µM (doses to about 46.1 µM), hits mostly activators; hit rate 1.8% among 340,000; also: nearly all actives have a fitted effect of over 55% in size
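Quantitative HTS format with DMSO vehicle controls; 48 hr drug incubation at 37 C, then 40 min Hoechst staining and scanning imager measurement at 405 nm excitation.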
MCF10A rerep: DNA re-replication induction in MCF 10a cells | hit rate 2.9% among 350,000 | MCF 10A DNA re-replication, Hoechst nuclear intensity, 48 h | Potency, µM (series often up to 46.1 µM), most hits filed as activators; also: nearly all actives have a fitted effect of over 50% in size
RORg inh: ROR gamma (mouse) transcription inhibition; P51450; Drosophila S2 Gal4-RORgamma UAS-luciferase reporter, 20 h; Potency, µM (series often up to 53.6 µM), hits mostly inhibitors; hit rate 5.4% among 310,000; AID 2551; also: nearly all actives have a fitted effect of over 60% in size
Target sequence (P51450 whole entry, looked up, the tested form may be a part): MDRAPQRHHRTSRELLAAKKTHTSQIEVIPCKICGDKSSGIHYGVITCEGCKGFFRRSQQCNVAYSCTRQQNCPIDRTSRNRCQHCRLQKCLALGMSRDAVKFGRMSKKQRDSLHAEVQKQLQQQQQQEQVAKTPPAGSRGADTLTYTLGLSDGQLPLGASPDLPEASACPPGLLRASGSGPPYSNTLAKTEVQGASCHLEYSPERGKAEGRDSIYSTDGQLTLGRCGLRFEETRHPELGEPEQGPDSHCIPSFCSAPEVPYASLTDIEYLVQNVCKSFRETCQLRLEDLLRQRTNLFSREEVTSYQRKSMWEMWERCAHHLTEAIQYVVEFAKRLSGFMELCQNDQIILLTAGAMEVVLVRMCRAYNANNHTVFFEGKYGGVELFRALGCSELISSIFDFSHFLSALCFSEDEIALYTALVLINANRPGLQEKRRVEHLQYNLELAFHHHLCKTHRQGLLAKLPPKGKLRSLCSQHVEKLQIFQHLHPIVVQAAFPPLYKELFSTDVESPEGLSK
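Luminescence from a UAS-regulated Photinus luciferase reporter in stably transfected Drosophila Schneider cells is measured; decreased signal marks ROR gamma inhibition. Fusion expression is induced by 700 uM copper sulfate for 20 hr.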
VP16 counter: Gal4-VP16 reporter inhibition counter-screen; Drosophila S2 Gal4-VP16 UAS-luciferase, luminescence, 20 h; Potency, µM (titrated, usually from 53.6 µM), usual class: inhibitors; hit rate 3.5% among 310,000; AID 2546;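 also: Gal4-VP16 expression switched on by copper sulfate through the metallothionein promoter; nearly all actives have a fitted effect of over 50% in size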
KB-V1 cytotox: KB-V1 MDR subline cytotoxicity | KB-V1 MDR cells viability, CellTiter-Glo, 72 h | Potency, µM (highest dose often 46.1 µM), usual class: cytotoxic | hit rate 3.4% among 400,000 | AID 1347076; also: nearly all actives have a fitted effect of over 60% in size
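Cytotoxicity via CellTiter-Glo luminescence after 72 h compound exposure at 37 degrees C. Cells: drug-selected KB-V1 line, DMEM phenol-red free plus 10% FBS. Compounds tested at multiple concentrations; normalized data fitted to concentration-effect curves.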
Numbers stand for hits; - = inactive; ? = inconclusive; . = no result given; [ ] = remark or other dose. Calls follow the shape of the dose curve; as a rule, active = well fitted curve in the direction sought with a large enough effect; inconclusive = small, poorly fitted or top-dose-only effect, or another doubt; inactive = no such curve, though single readings can be large; an effect the other way counts as inactive or inconclusive.

SMILES	KB-3-1 cytotox	SW480 rerep	MCF10A rerep	RORg inh	VP16 counter	KB-V1 cytotox
CCc1nc(Nc2ccc(N3CCN(C(C)=O)CC3)cc2)c2oc3ccccc3c2n1	?	-	?	-	-	?
O=C1C(Cl)=C(N2CCOCC2)C(=O)N1CCc1ccccc1	-	-	-	-	-	14.6µM
O=C(Nc1ccc(Cl)cc1)NC1CCCCC1	-	-[9.22 µM]	-	-	?	-
CN1CCN(C(CNC(=O)c2c(F)cccc2F)c2ccc3c(c2)OCO3)CC1 (stereo not given)	-	.	.	.	.	-
NC(=O)c1cccc(-c2coc3c(C(=O)NCCc4ccccc4)cccc23)c1	-	.	.	.	.	?
O=C(O)c1ccc(Nc2cc(Cl)c3nonc3c2[N+](=O)[O-])cc1	-	?	-	12.6µM	-	-
Cc1csc(NC(=O)Nc2cccc(Cl)c2)n1	-	-	-	-	?	-
CCCCn1c(SCC(=O)NCc2ccccc2)nc2ccc(N3CCOCC3)cc2c1=O	-	-	-	?	?	?
Cc1nn(-c2ccccc2)c(=O)c2ccccc12	-	-	-	-	-	-
COc1ccc(CCNC(=S)Nc2ccccc2C)cc1	-	-	-	5µM	20µM	-
COc1ccc(C(=O)Nc2cc(-c3cccc(C)c3)nn2-c2ccccc2)cc1	-	.	.	.	.	-
O=C(CNc1ccc(Cl)cc1)NNC(=S)NCc1ccccc1	-	-	-	10µM	?	?
CCOC(=O)CNC(=S)N(Cc1ccc(C)cc1)Cc1ccc(C)o1	-	-	-	-	-	16.4µM
CCSc1cc(C)nc2c(-c3ccc(Cl)cc3)c(C)nn12	-	18.4µM	14.6µM	-	-	-
O=C(c1noc2c1CCCC2)N1CCN(c2ccccc2)CC1	-	-	-	-	-	18µM
C[C@H]1CN([C@@H](C)CO)C(=O)CCCn2cc(nn2)CO[C@@H]1CN(C)C(=O)Nc1ccccc1C(F)(F)F	-	.	.	.	.	-
CSc1nc(N(C)NC(=O)c2ccc(Cl)cc2)c2ccccc2n1	0.58µM	0.58µM	?	-	-	2.9µM
CCOC(=O)c1c(-c2cccs2)csc1NC(=O)C(C)(C)C	-	-	13µM	-	-	15µM
O=C(CCN1CCOCC1)N/N=C/c1cc(Br)cc(Br)c1O	?	-	?	1.4µM	5µM	?
Cc1ccc(N(Cc2ccc(C(=O)NC3CCCCC3)cc2)S(C)(=O)=O)cc1C	-	?	?	-	-	?
Cc1ccc2nc(SCc3nc(-c4ccc(Cl)cc4)no3)[nH]c2c1	-	.	.	.	.	-
O=[N+]([O-])c1ccc(N=Nc2ncc[nH]2)cc1	?	?	?	7.1µM	6.3µM	?
CSCCC(NC(=O)c1ccc(Cl)c([N+](=O)[O-])c1)C(=O)N1CCN(C/C=C/c2ccccc2)CC1 (stereo not given)	-	-	18µM	.	.	-
COC(=O)c1cc2c([nH]c1=O)CC(c1ccccc1)CC2=O (stereo not given)	-	.	.	.	.	?
CCCCn1nc(NC(=O)CC)c2cc3cc(OC)ccc3nc21	-	20.6µM	25.9µM	-	-	-
Brc1ccc(Cn2c(-c3cncs3)nc3ccccc32)cc1	-	-	-	?	6.3µM	16µM
CC(C)CCNC(=O)C1CCN(c2nc3ccccc3o2)CC1	?	-	-	-	-	13µM
CCn1c(NC(=O)c2ccc(F)cc2)c2ccccc2nc1=O	?	-	-	-	-	10µM
CC(=O)[C@H]1CC[C@H]2[C@@H]3C=CC4=CC(=O)CC[C@@]4(C)[C@H]3CC[C@]12C	.	-	-	-[2.98 µM]	-	.
Cc1[nH]n2c(=O)c3c(nc2c1-c1ccccc1)CCCC3	?	-	-	11.2µM	?	?

Screens: PubChem BioAssay, National Center for Advancing Translational Sciences (NCATS)
